Data on 96 compounds can be found in PubChem BioAssay AID1423 (NMMLSC, 2008).

Among all 220,000 compounds or so, about 750 (0.34%) were called active. This is one part of a sample in which actives are shown more often than they occur. Values without a mark were called inactive. Rule as the data show it: active = response below about 60% or above about 140%; inactive = in between.

Sequence of Guanine nucleotide-binding protein G(o) subunit alpha (Homo sapiens) (P09471 whole entry, looked up): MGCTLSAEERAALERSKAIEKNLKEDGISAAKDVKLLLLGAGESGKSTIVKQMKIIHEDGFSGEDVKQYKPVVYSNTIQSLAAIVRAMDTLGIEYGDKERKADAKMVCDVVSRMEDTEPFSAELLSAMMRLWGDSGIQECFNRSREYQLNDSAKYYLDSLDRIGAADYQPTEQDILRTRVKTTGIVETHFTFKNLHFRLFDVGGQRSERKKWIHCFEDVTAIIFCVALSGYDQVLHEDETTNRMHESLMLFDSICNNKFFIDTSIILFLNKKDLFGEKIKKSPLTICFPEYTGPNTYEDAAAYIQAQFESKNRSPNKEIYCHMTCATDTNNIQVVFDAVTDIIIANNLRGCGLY

The assay addresses Guanine nucleotide-binding protein G(o) subunit alpha (Homo sapiens) (UniProt P09471). As to the kind of experiment: RGS8-Galphao binding modulators, primary screen, biochemical, multiplexed bead flow cytometry (AID 1423).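 Also: Galphao activated as the GDP aluminium fluoride complex binding bead-coupled RGS8.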 The conditions noted are these: at 10 µM, actives lie on both sides.
Consider `O=C(NNc1c2ccccc2nc2ccccc12)c1cc2ccccc2cc1O`, for which the response (percent of control binding) is 98.1%. With `COC(=O)Nc1ncc(CN2CCCCC2)s1`, the response (percent of control binding) was 111%. The value for `O=C(CC1SC(=Nc2ccccc2F)N(CCN2CCOCC2)C1=O)Nc1ccc(F)cc1F` (stereo unspecified) was 97.3%. The result for `COc1cc(C2C(C(=O)c3ccc(C)o3)=C(O)C(=O)N2CCc2ccccc2)ccc1O` (stereo unspecified) reads 101%; that for `NC(=O)CSc1c[nH]c2ccccc12`, 27.5% (active). As for `N#Cc1nc(-c2ccc(OCc3ccccc3)cc2)oc1NCCCN1CCOCC1`, the response (percent of control binding) is 99.9%. Consider `O=C(Nc1nnc(Cc2ccc(Cl)cc2)s1)c1ccncc1`, for which the response (percent of control binding) was 101%. The result for `CCCn1nnnc1NC(=O)COc1ccc(Cl)cc1C` reads 11.9% (active); that for `CCOc1cc2[nH]c(=S)n(CCN3CCCCC3C)c(=O)c2cc1OCC` (stereo unspecified), 111%. On to `Cc1ccc(-n2c(O)c(C=Nc3ccc(S(=O)(=O)Nc4ncccn4)cc3)c3ccccc3c2=O)cc1C`, for which the response (percent of control binding) was 102%. Take `O=C(COC(=O)c1ccc[nH]c1=O)Nc1ccc2c(c1)OC(F)(F)O2`: the response (percent of control binding) is 104%. The value for `COc1ccc(C(=O)COC(=O)c2ccc3ccccc3n2)cc1` was 28.9% (active); that for `Cc1ccc(C(=O)C(=S)N2CCOCC2)cc1` was 110%; that for `CCc1cc(C(=O)c2ccc(OC)cc2)c(NC(=O)CN2CCN(C)CC2)s1` was 107%.

Turning to `CC(=O)NC1C(OCc2ccccc2)OC(COC(C)=O)C(OC(C)=O)C1OC(C)=O` (stereo unspecified), the response (percent of control binding) is 105%. As for `O=C(CSc1nnc(-c2cccs2)n1Cc1ccccc1)N1CCc2ccccc2C1`, the response (percent of control binding) is 97%. `CC(C)(C)C1C/C(=C/c2ccco2)C(=O)/C(=C/c2ccco2)C1` (stereo unspecified): the response (percent of control binding) was 97.5%. For the compound `COc1ccc(N2C(=O)CNC2=S)cc1`, the response (percent of control binding) was 102%.

In the case of `Cc1ccc(N(CC(O)CN2CCCC2)S(=O)(=O)c2ccccc2)cc1` (stereo unspecified), the response (percent of control binding) is 97.6%. The value for `O=C(CN1CCOCC1)Nc1c(Cl)cc(Cl)cc1Cl` was 96%; that for `Cc1ccc(N2C(=O)C3C(c4ccccc4)(C2=O)C3(c2ccccc2)c2ccccc2)cc1` (stereo unspecified) was 23.3% (active). `CCc1nn(-c2cc(Oc3cccc4ccccc34)nc(-c3ccccc3)n2)c(N)c1C#N`: the response (percent of control binding) was 105%. For `COC(=O)C1=C(C)N(c2ccc(C)cc2)/C(=C/c2ccc(O)cc2)C1=O`, the response (percent of control binding) was 99.9%. The result for `COC(=O)c1c(NC(=O)CN2CCN(S(=O)(=O)c3ccccc3[N+](=O)[O-])CC2)sc2c1CCC(C)C2` (stereo unspecified) reads 104%; that for `COc1ccc(CCC(=O)OCC(=O)Nc2ccc(C)c(S(=O)(=O)N(C)C)c2)cc1`, 57.7% (active). Consider `O=C1C2N=NN(CC(=O)N3N=C(c4cccc5ccccc45)CC3c3ccccc3)C2C(=O)N1c1ccccc1` (stereo unspecified), for which the response (percent of control binding) is 90.3%. For `O=C(c1ccccc1)C(Cn1cncn1)C(Sc1ccccc1)c1ccccc1` (stereo unspecified), the response (percent of control binding) was 92.9%. On to `COc1cc(C2/C(=C(\O)c3ccc4c(c3)CC(C)O4)C(=O)C(=O)N2Cc2ccco2)ccc1O` (stereo unspecified), for which the response (percent of control binding) was 12.8% (active). As to `Cn1c(=NC(=O)C2CC2)sc2cc(F)cc(F)c21`, the response (percent of control binding) was 96.6%. The result for `COc1ccc(C2C(C#N)=C(N)N(c3ncn[nH]3)C3=C2C(=O)CCC3)cc1` (stereo unspecified) reads 100%; that for `Cc1cc(C)cc(N(CC(=O)Nc2c(C)n(C)n(-c3ccccc3)c2=O)S(C)(=O)=O)c1`, 1.54% (active); that for `Cc1ccc(NCc2n[nH]c(=S)n2-c2ccccc2)cc1Cl`, 99.7%. As to `COc1cc(OC)nc(NC(=O)CCl)n1`, the response (percent of control binding) was 100%.

For `CCn1c(CSCc2c(Cl)cccc2Cl)n[nH]c1=S`, the response (percent of control binding) was 55.5% (active). As to `O=C(Cn1nnc(-c2ccccc2)n1)N/N=C/c1ccc(-c2ccc(Cl)cc2)o1`, the response (percent of control binding) is 101%. The result for `COc1ccccc1-n1c(-c2cc(-c3ccco3)[nH]n2)n[nH]c1=S` reads 6.3% (active); that for `CCOC(=O)C1C(c2ccc(Cl)cc2)NC(=S)NC1(O)C(F)(F)F` (stereo unspecified), 102%; that for `Cc1ccc2c(N)c(C(=O)c3ccccc3)sc2n1`, 104%. The result for `O=C(CSc1ccccc1)Nc1ccc(C(=O)Nc2cccc(O)c2)cc1` reads 109%; that for `Cc1ccc(/C=N/NC(=O)CSc2ccccn2)o1`, 101%.

Take `Cn1c(=NC(=O)c2ccco2)sc2cccc(F)c21`: the response (percent of control binding) is 103%. On to `O=C(O)/C=C/c1ccc(OCCCF)cc1`, for which the response (percent of control binding) was 98%. The value for `CN(C)S(=O)(=O)c1cccc(-c2nn(-c3ccccc3)cc2/C=C2\SC(=S)N(CC(=O)O)C2=O)c1` was 99.8%; that for `Cc1ccc(S(=O)(=O)N2CCOCC2)cc1C(=O)NC(=S)N(Cc1ccccc1)C(C)C` was 96.3%.

For the compound `Cc1ccc(S(=O)(=O)N2CCC(C(=O)N[C@@H](C)C(=O)NCc3ccco3)CC2)cc1`, the response (percent of control binding) is 103%.

With `O=C(CCc1ccccc1)Nc1ccc(NC(=O)C2CCCCC2)nc1`, the response (percent of control binding) was 105%. Turning to `CCNC(=O)NC(=O)C(C)OC(=O)C1CCN(S(=O)(=O)c2ccccc2F)CC1` (stereo unspecified), the response (percent of control binding) was 106%. The value for `COc1ccc(-c2nc3cnccn3c2NC(C)(C)CC(C)(C)C)cc1O` was 98.8%; that for `O=C1CCC/C(=N\NC(=O)NC2CCCCC2)C1` was 100%.

Consider `COc1cc(CCC(=O)OCC(=O)Nc2cccc(S(N)(=O)=O)c2)cc(OC)c1OC`, for which the response (percent of control binding) is 95.2%. For the compound `C[C@@H]1NC(=O)c2cc([N+](=O)[O-])cc(F)c2NCCC[C@@H](C(N)=O)NC(=O)[C@H](CC(N)=O)NC1=O`, the response (percent of control binding) was 100%.

Take `CC(NC(=O)COC(=O)C1CCN(S(=O)(=O)c2ccccc2C(F)(F)F)CC1)c1ccccc1` (stereo unspecified): the response (percent of control binding) was 148% [activator] (active). In the case of `NS(=O)(=O)c1ccc(CCNC(=O)CCCn2c(SCC(=O)N3CCCC3)nc3ccsc3c2=O)cc1`, the response (percent of control binding) was 103%. The result for `N/C(=N\S(=O)(=O)c1ccc(Cl)cc1)N1CCOCC1` reads 98.4%; that for `Cc1ccccc1/[N+]([O-])=C/c1ccncc1`, 100%; that for `Oc1ccc(N=Nc2nccs2)c(O)c1`, 6.26% (active).

In the case of `Cc1ccc(C(=O)NCC(=O)O)s1`, the response (percent of control binding) is 102%.

With `CC(=O)Nc1nc(N(C)C)nc(N(C)C)n1`, the response (percent of control binding) is 25.1% (active). The value for `Cn1cc(-c2ccccc2)cc(C#N)c1=O` was 103%; that for `O=C(CSc1nnc2n1CCCN2)c1ccccc1` was 104%. Regarding `Cc1ccc(C)c(NC(=O)c2ccc(OC(=O)c3ccco3)cc2)c1`, the response (percent of control binding) is 102%. Regarding `CCc1nnc(NC(=O)CCCSc2nc3ccccc3[nH]2)s1`, the response (percent of control binding) was 101%. On to `COc1ccccc1-n1cn[nH]c1=S`, for which the response (percent of control binding) is 102%. Take `Cc1ccc(Cn2ccc(NC(=O)C3C4CCC(C4)C3C(=O)O)n2)cc1` (stereo unspecified): the response (percent of control binding) was 102%. The result for `CCCCCN(C(=O)NC(=O)Nc1cccc(C)c1C)S(C)(=O)=O` reads 102%.

For the compound `C=C(C)CNC(=S)/N=c1\scc(C)n1CC`, the response (percent of control binding) was 98.7%.

Regarding `O=C(N/N=C/c1cccc([N+](=O)[O-])c1)c1ccncc1`, the response (percent of control binding) is 99.5%.

For `O=C(COC(=O)CC1CC2CCC1C2)NC(=O)NC1CCCC1` (stereo unspecified), the response (percent of control binding) is 102%.

As for `CCN(CC)CCOc1ccc2c(c1)C(=NNC(=O)c1ccccn1)c1cc(OCCN(CC)CC)ccc1-2`, the response (percent of control binding) is 154% [activator] (active).

Regarding `Cc1ncn2cc(-c3ccc(Cl)cc3Cl)[nH]c(=O)c12`, the response (percent of control binding) is 102%. The result for `O=C1C2C3C=CC(C4CC34)C2C(=O)N1c1nccs1` (stereo unspecified) reads 101%. As to `O=C(OCC1O[C@@H](OC(=O)c2cc(O)c(O)c(O)c2)[C@@H](OC(=O)c2cc(O)c(O)c(O)c2)[C@@H](OC(=O)c2cc(O)c(O)c(O)c2)[C@@H]1OC(=O)c1cc(O)c(O)c(O)c1)c1cc(O)c(O)c(O)c1` (stereo partly specified), the response (percent of control binding) is 46.9% (active). For the compound `O=C(COC(=O)/C(=C/c1cccs1)c1cccs1)NCc1ccccc1Cl`, the response (percent of control binding) was 85.8%. Consider `O=C(COc1nc2ccccc2nc1N1CCOCC1)NCC(F)(F)F`, for which the response (percent of control binding) was 86%. The result for `Cc1c(C(=O)Nc2cccc(-c3nnc4n3CCCCC4)c2)oc2ccccc12` reads 101%; that for `NC(=O)C1(N2CCCCC2)CCN(C(=S)Nc2ccc(Cl)cc2)CC1`, 129%; that for `COc1ccc(CC(=O)n2nc(-c3cccnc3)nc2N)cc1`, 101%. The result for `Cc1ccc(NC(=O)/C(=C/c2ccc([N+](=O)[O-])cc2)NC(=O)c2ccccc2)cc1` reads 106%; that for `N#Cc1nc(COc2ccc(-c3ccccc3)cc2)oc1NCc1cccnc1`, 167% [activator] (active); that for `COc1cc(/C=C(/NC(=O)c2ccc(Cl)cc2Cl)C(=O)O)cc(OC)c1OC`, 75.5%. The value for `COc1cc(OC)cc(C(=O)NCCSCc2ccco2)c1` was 97.9%; that for `Cc1cc(C)cc(N(C(C)C(=O)Nc2c(C)n(C)n(-c3ccccc3)c2=O)S(C)(=O)=O)c1` (stereo unspecified) was 104%.

As for `Cc1ccc(N2C(=O)C(Cc3ccccc3)NC2=S)cc1` (stereo unspecified), the response (percent of control binding) is 102%. As for `COc1cccc(C(=O)NCCSc2ccc(Br)cc2)c1`, the response (percent of control binding) was 20.7% (active). The result for `Cc1ccc(C(=O)N/C(=C/c2cccs2)C(=O)NCC2CCCO2)cc1` (stereo unspecified) reads 103%; that for `O=S(=O)(c1ccccc1)N(CC(O)CN1CCCCC1)c1ccccc1` (stereo unspecified), 101%; that for `CCOC(=O)C1CCCN(C(=O)/C=C/c2ccc(OC)cc2)C1` (stereo unspecified), 100%. Take `CC(=O)c1ccc(N=C2SCCCN2C(=O)C2CCCCC2)cc1`: the response (percent of control binding) was 95.4%. As for `OC(c1ccccc1)c1nccn1Cc1ccccc1` (stereo unspecified), the response (percent of control binding) is 97.5%. Consider `CC1CC(C)(C)n2c(O)c(N=NC(N)=S)c3cccc1c32` (stereo unspecified), for which the response (percent of control binding) is 100%. The result for `COc1ccc(C(=O)COC(=O)COc2ccc(C)c(C)c2)cc1` reads 102%; that for `CC(C)(C)C(=O)NNC(=O)c1ccc(Oc2cc(Cl)cc(Cl)c2)o1`, 104%.

Take `COc1ccc(OC)c(/C=N/NC(=O)CSc2nnc(C)n2-c2ccccc2)c1`: the response (percent of control binding) was 95.2%.

Take `O=C(Oc1cccc(N2C(=O)C3C4c5ccccc5C(c5ccccc54)C3C2=O)c1)c1ccco1` (stereo unspecified): the response (percent of control binding) was 102%. The result for `Nc1ccc(C(=O)OCC(=O)NC2CCCc3ccccc32)cc1[N+](=O)[O-]` (stereo unspecified) reads 101%; that for `COc1ccc(-c2onc(C)c2-c2ccc3c(c2)OCCO3)c(O)c1`, 101%.
